Pf Dd2 inh – Plasmodium falciparum Dd2 growth inhibition | 120,000 tested, 4.3% active | P. falciparum Dd2 growth, SYBR Green, 72 h | Potency, µM (titrated, usually from 28.9 µM), hits mostly inhibitors; active = well fitted inhibition curve with a large enough effect; note: nearly all actives have a fitted effect of over 65% in size
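Infected erythrocytes (Dd2, 0.3% parasitemia, 2.5% hematocrit final) are added to compound in RPMI-1640/Albumax II medium, grown 72 h at 37C in low oxygen, then lysed with saponin/Triton-X containing SYBR Green and read by fluorescence.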
Of the large screens only hits and unclear results are named; the others gave an inactive call. Many of the other results were omitted from the sample, so hits are more common in it than they were.

CC(C)COc1cc(=O)n2c(c1C(=O)NCCCn1cccn1)CCCCC2	none
CCCC1=Nc2cc(C(=O)NCCc3ccc(OC)cc3OC)ccc2Sc2ccccc21	none
CN1[C@@H](CCC(=O)NCc2cccnc2)CNC(=O)[C@@H]2[C@H]1CCN2Cc1ccc(S(C)(=O)=O)cc1	none
Cc1ccc(C(=O)Nc2nc3n(n2)C(c2ccc(F)cc2)C=C(c2ccccc2)N3)cc1 (configuration not stated)	Pf Dd2 inh 6.3µM
Cc1noc(C)c1CC(=O)NCC1Cn2cccc2C(=O)N1CC(C)C (configuration not stated)	none
COc1ccc(-c2nnc3n2N(C(C)=O)C(c2ccc(Cl)c(Cl)c2)=C(C(C)=O)S3)cc1	none
Cc1cccc(-n2ncc(C(=O)N3CCN(C(=O)c4ccco4)CC3)c2C2CCN(C(=O)OC(C)(C)C)CC2)c1	none
Cc1nc(NC(C)c2nc(-c3cccnc3)no2)c2cccnc2n1 (configuration not stated)	Pf Dd2 inh 3.55µM
Cn1cc([C@@H](NC(=O)c2ccc3c(c2)CCCC3)C2CC(O)C2)cn1 (some centres not stated)	none
C#CCNC(=O)CC[C@H]1CNC(=O)[C@@H]2[C@@H](CCN2Cc2ccc(C)cc2)N1C	none
O=C(NCC1CCCO1)c1csc(N2CCN(c3ccc(Cl)cc3)CC2)n1 (configuration not stated)	none
CCOC(=O)c1ccc(N2C(=O)c3n[nH]c(C)c3C2c2cccc(Br)c2)cc1 (configuration not stated)	Pf Dd2 inh 13µM
CCC1=C(C(=O)OC)C(c2cccc(C)c2)N2C(CC(=O)Nc3ccc(OC)cc3)=CSC2=N1 (configuration not stated)	Pf Dd2 inh 3.16µM
Cc1ccccc1CNC(=O)[C@H]1CN(Cc2ccccc2)C[C@H]1C(=O)O	none
CCCCc1cc(C[C@@H]2C[C@H](NC(=O)NCC)C2(C)C)no1	none
CN(C)CC1(O)CCCN(C(=O)c2ccccc2-c2ncc[nH]2)CC1 (configuration not stated)	none
Cc1nn(CCO)cc1CN1CCC2(CC1)C(C(=O)O)CC(=O)N2C (configuration not stated)	none
COc1ccccc1CN1C[C@H](O)C[C@H]1c1nc(C2CC2)no1	none
COC[C@@H]1CN(C(=O)c2cc(C)oc2C)C[C@H]1c1nc(C)no1	none
O=C(NC1CCCC1)c1ccc2c(c1)n(Cc1ccccc1)c(=O)c1ccnn12	none
CC1CCN(CC2CCCCCN2C(=O)c2ccoc2)CC1 (configuration not stated)	none
Cc1nc2ncccn2c1C(=O)N[C@H]1CCOC[C@H]1C1CCOCC1	none
CCNC(=O)N1CCCCC1c1nc(CCOc2cccc(C)c2)no1 (configuration not stated)	none
CC(C)OCc1cc(CN2CCN(c3ccccc3)CC2)c(O)c2ncccc12	Pf Dd2 inh 2.5µM
c1ccc(Nc2c(-c3ccccc3)nc3ncccn23)cc1	none
COc1ccc(-c2cc([C@H]3CN4CC[C@H]3C[C@@H]4CNC(=O)C(C)(C)C)nc(C)n2)cc1OC	none
Cc1ccc(C(=O)N2CCC(OC3CCN(Cc4ccccc4)CC3)CC2)cc1	Pf Dd2 inh 8.9µM
CC(=O)Nc1ccc(C(=O)N2CCCN(c3cc(-c4ccccc4)[nH]n3)CC2)cc1	none
COc1ccc(CN2CC[C@@H]3[C@H]2C(=O)NC[C@H](CCC(=O)N2CCN(c4ccccn4)CC2)N3C)cc1	none
CN1CC(=O)N(c2ccccc2)Cc2c(NCCOc3ccccc3)ncnc21	none
O=C(O)c1ccc(CN2CC[C@@H](c3ccc4ccccc4c3)[C@H](O)C2)cc1	none
Cc1ccc(NC(=O)c2sc3nc(-c4ccc(F)cc4)ccc3c2N)cc1F	none
COc1ncc(-c2nccc3c(=O)cc(N4CCN(C)CC4)oc23)cn1	none
O=C(NCCc1ccc(Cl)cc1)c1nc(-c2ccc(Cl)cc2Cl)c2ccccn12	none
CCOC(=O)N1CCN(C(=O)c2ccc3c(c2)N(Cc2ccccc2F)C(=O)c2ccccc2S3=O)CC1 (configuration not stated)	none
O=C(CN1C(=O)C2(SCC(=O)N2c2ccccc2)c2ccccc21)NCCc1ccccc1 (configuration not stated)	none
Cc1ccc(-c2cc(-c3cccnc3)c3cncn3c2)cn1	none
COc1ccccc1C(=O)Nc1c(C(=O)Nc2cc(Cl)ccc2C)sc2nc(C)cc(C)c12	none

Compound activity: PubChem BioAssay, National Center for Advancing Translational Sciences (NCATS)
